# Test results from PubChem BioAssay (NCATS).
# Inconclusive results are not listed. Entries that show only a call come without a potency. The source made the active and inactive calls. The call rests on the fitted dose curve; in most records, active means well fitted curve in the direction sought with a large enough effect; inconclusive means small, poorly fitted or top-dose-only effect, or another doubt; inactive means no such curve, though single readings can be large; an effect the other way counts as inactive or inconclusive.
# What was measured:
# NIH3T3 = assay: qHTS assay to identify novel small-molecules to repurpose for Merkel cell carcinoma treatment (AID 1296009); details: MCC and control cell lines, CellTiter-Glo viability, 72 h; at 44.8 µM (top of the series) unless noted; further: nearly all actives have a fitted effect of over 60% in size; further: potency means the concentration at half of the fitted maximal effect
# Summary of the method: (§1)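 Cell viability, measured as CellTiter-Glo luminescence, was normalized between DMSO and no-cell wells. The cells had been exposed to 8- or 11-point compound dilutions for 72 hr at 37 degree celsius.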
# UISO = assay: as above; details: MCC and control cell lines, CellTiter-Glo viability, 72 h; series mostly up to 46 µM
# Summary of the method: as §1
# WaGa = assay: as above; details: MCC and control cell lines, CellTiter-Glo viability, 72 h; series mostly up to 46 µM
# Summary of the method: as §1
# C33A = assay: Primary qHTS to identify gynecologic anti-cancer compounds using libraries of approved drugs and bioactive compounds (AID 1345084); details: Gynecologic cancer cell panel viability, ATPlite luminescence, 48 h; series mostly up to 57.5 µM; further: nearly all actives have a fitted effect of over 55% in size
# Summary of the method: (§2)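 Five-concentration response, 48 h; readout is ATP-driven luciferase luminescence.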
# CAOV3 = assay: as above; details: Gynecologic cancer cell panel viability, ATPlite luminescence, 48 h; series mostly up to 57.5 µM
# Summary of the method: as §2
# CASKI = assay: as above; details: Gynecologic cancer cell panel viability, ATPlite luminescence, 48 h; series mostly up to 57.5 µM
# Summary of the method: as §2
# Es-2 = assay: as above; details: Gynecologic cancer cell panel viability, ATPlite luminescence, 48 h; series mostly up to 57.5 µM
# Summary of the method: as §2
# HeLa = assay: as above; details: Gynecologic cancer cell panel viability, ATPlite luminescence, 48 h; series mostly up to 57.5 µM
# Summary of the method: as §2
# Hek293T = assay: as above; details: Gynecologic cancer cell panel viability, ATPlite luminescence, 48 h, control line for the selectivity index; series mostly up to 57.5 µM
# Summary of the method: as §2
# JEG-3 = assay: as above; details: Gynecologic cancer cell panel viability, ATPlite luminescence, 48 h; series mostly up to 57.5 µM
# Summary of the method: as §2
SMILES,outcome (NIH3T3),Potency (UISO),Potency (WaGa),Potency (C33A),Potency (CAOV3),Potency (CASKI),Potency (Es-2),Potency (HeLa),Potency (Hek293T),Potency (JEG-3)
C[C@]12CCC(=O)C=C1CC[C@@H]1[C@@H]2[C@@H](O)C[C@@]2(C)[C@H]1CC[C@]2(O)C(=O)COC(=O)CCC(=O)O,inactive,inactive,inactive,inactive,inactive,inactive,inactive,inactive,inactive,inactive
COc1ccc(/C(C)=C/C(=O)O)c(OC)c1,inactive,inactive,inactive,inactive,inactive,inactive,inactive,inactive,inactive,inactive
N#CC1(c2ccc(F)cc2)CCC(=O)CC1,inactive,inactive,inactive,inactive,inactive,inactive,inactive,inactive,inactive,inactive
CN(C)CCN(Cc1ccsc1)c1ccccn1,inactive,inactive,inactive,inactive,inactive,inactive,inactive,inactive,inactive,inactive
CCn1ccc(NS(=O)(=O)c2ccc(N)cc2)nc1=O,inactive,inactive,inactive,inactive,inactive,inactive,inactive,inactive,inactive,inactive
COC(=O)/C=C\C(=O)OC,inactive,inactive,inactive,inactive,inactive,inactive,inactive,inactive,inactive,inactive
CCS(=O)(=O)c1ccc(OC)c(C(=O)OC)c1,inactive,inactive,inactive,inactive,inactive,inactive,inactive,inactive,inactive,inactive
O=C(O)C(=O)Nc1cccc(-c2nn[nH]n2)c1,inactive,inactive,inactive,inactive,inactive,inactive,inactive,inactive,inactive,inactive
Cn1cc(S(C)=O)c(=O)c2ccc(F)cc21 (centres undefined),inactive,inactive,inactive,inactive,inactive,inactive,inactive,inactive,inactive,inactive
CCNC(=O)NCCCOc1cccc(CN2CCCCC2)c1,inactive,inactive,inactive,inactive,inactive,inactive,inactive,inactive,inactive,inactive
CCCCCOc1ccc(C2SC(=O)NC2=O)cc1OCC (centres undefined),inactive,inactive,inactive,inactive,inactive,inactive,inactive,inactive,inactive,inactive
OCc1cccnc1,inactive,inactive,inactive,inactive,inactive,inactive,inactive,inactive,inactive,inactive
CN1C(CSCC(F)(F)F)Nc2cc(Cl)c(S(N)(=O)=O)cc2S1(=O)=O (centres undefined),inactive,inactive,inactive,inactive,inactive,inactive,inactive,inactive,inactive,inactive
CCCCCC1Nc2cc(C(F)(F)F)c(S(N)(=O)=O)cc2S(=O)(=O)N1 (centres undefined),inactive,inactive,inactive,inactive,inactive,inactive,inactive,inactive,inactive,inactive
CCCc1c2oc(C(=O)O)cc(=O)c2cc2c(=O)cc(C(=O)O)n(CC)c12,inactive,inactive,inactive,inactive,inactive,inactive,inactive,inactive,inactive,inactive
COc1ccc2c(c1)CCCC2=O,inactive,inactive,inactive,inactive,inactive,inactive,inactive,inactive,inactive,inactive
COC(=O)c1cc(S(N)(=O)=O)ccc1OC,inactive,inactive,inactive,inactive,inactive,inactive,inactive,inactive,inactive,inactive
CCOC(=O)C(=O)CCCCCCl,inactive,inactive,inactive,inactive,inactive,inactive,inactive,inactive,inactive,inactive
Nc1c[n+](N2CCOCC2)no1,inactive,inactive,inactive,inactive,inactive,inactive,inactive,inactive,inactive,inactive
Cc1cc(=O)oc2cc(O[C@@H]3SC[C@@H](O)[C@H](O)[C@H]3O)ccc12,inactive,inactive,inactive,inactive,inactive,inactive,inactive,inactive,inactive,inactive
CCCCCC[C@@H](CCC)C(=O)O,inactive,inactive,inactive,inactive,inactive,inactive,inactive,inactive,inactive,inactive
OC[C@]1(O)OC[C@@H](O)[C@H](O)[C@@H]1O,inactive,inactive,inactive,inactive,inactive,inactive,inactive,inactive,inactive,inactive
COc1ccc2nc(SCc3ncc(C)c(OC)c3C)[nH]c2c1,inactive,inactive,inactive,inactive,inactive,inactive,inactive,inactive,inactive,inactive
O=P(O)(O)OCC(O)CO (centres undefined),inactive,inactive,inactive,inactive,inactive,inactive,inactive,inactive,inactive,inactive
O=C(CO)[C@@H](O)[C@H](O)[C@@H](O)CO,inactive,inactive,inactive,inactive,inactive,inactive,inactive,inactive,inactive,inactive

SMILES,outcome (NIH3T3),Potency (UISO),Potency (WaGa),Potency (C33A),Potency (CAOV3),Potency (CASKI),Potency (Es-2),Potency (HeLa),Potency (Hek293T),Potency (JEG-3)
CC(CC(C#N)(c1ccccc1)C(C)C)N(C)C (centres undefined),inactive,inactive,inactive,inactive,inactive,inactive,inactive,inactive,inactive,inactive
COc1ccccc1OCC1CNC(=O)O1 (centres undefined),inactive,inactive,inactive,inactive,inactive,inactive,inactive,inactive,inactive,inactive
Cc1coc2ccccc2c1=O,inactive,inactive,inactive,inactive,inactive,inactive,inactive,inactive,inactive,inactive
CCOC(=O)Oc1ccc(CCNC(=O)[C@H](CCSC)NC(C)=O)cc1OC(=O)OCC,inactive,inactive,inactive,inactive,inactive,inactive,inactive,inactive,inactive,inactive
O=C(CCCl)NCc1ccccc1,inactive,inactive,inactive,inactive,inactive,inactive,inactive,inactive,inactive,inactive
CC(C)(C)NCC(O)COc1ccccc1OCC1CCCO1 (centres undefined),inactive,inactive,inactive,inactive,inactive,inactive,inactive,inactive,inactive,inactive
OC1(c2ccccc2)CCNCC1,inactive,inactive,inactive,inactive,inactive,inactive,inactive,inactive,inactive,inactive
CC(C)(C)c1ccc(O)c(O)c1,,15.4 µM (active),10.9 µM (active),,,,,,,
OCCOCCN1CCN(C(c2ccccc2)c2ccc(Cl)cc2)CC1 (centres undefined),inactive,inactive,,inactive,inactive,inactive,inactive,inactive,inactive,inactive
Cc1ccc(C(=O)Oc2ccc(C(O)CNC(C)(C)C)cc2OC(=O)c2ccc(C)cc2)cc1 (centres undefined),inactive,inactive,,inactive,,inactive,inactive,inactive,inactive,inactive
O=C(OCC(COC(=O)c1cccnc1)(COC(=O)c1cccnc1)COC(=O)c1cccnc1)c1cccnc1,inactive,inactive,inactive,inactive,,inactive,inactive,inactive,inactive,inactive
CN1CCN(N)CC1,inactive,inactive,inactive,inactive,inactive,inactive,inactive,inactive,inactive,inactive
COC(=O)CCCCC(CCSS/C(CCO)=C(\C)N(C=O)Cc1cnc(C)nc1N)SC(C)=O (centres undefined),inactive,inactive,inactive,inactive,,inactive,inactive,inactive,inactive,inactive
Clc1ccc2c(c1)Nc1ccccc1S2,inactive,,inactive,inactive,inactive,inactive,inactive,inactive,inactive,inactive
C#CC(C)(CC)OC(=O)c1ccccc1C(=O)O (centres undefined),inactive,inactive,inactive,inactive,,inactive,inactive,inactive,inactive,inactive
CC(C)C(C)(C)C(C)(C)C(C)(C)S,,inactive,inactive,inactive,inactive,inactive,inactive,inactive,inactive,
Brc1ccc([C@H]2CN3CCSC3=N2)cc1,inactive,,,inactive,inactive,inactive,inactive,inactive,inactive,inactive
CCC(=O)Oc1ccc2c(c1)CC[C@@H]1[C@@H]2CC[C@@]2(C)[C@H]1C[C@@H](OC(=O)CC)[C@@H]2OC(=O)CC,inactive,inactive,,inactive,inactive,inactive,inactive,inactive,inactive,inactive
O=C(O)CCC(=O)OC[C@@H](NC(=O)C(Cl)Cl)[C@H](O)c1ccc([N+](=O)[O-])cc1,,inactive,inactive,inactive,inactive,inactive,inactive,inactive,inactive,inactive
CCCCOC(=O)CCCCCCCCC(=O)OCCCC,inactive,inactive,inactive,inactive,,inactive,inactive,inactive,inactive,inactive
Cc1nc([N+](=O)[O-])cn1-c1ccc([N+](=O)[O-])cc1,inactive,inactive,inactive,inactive,,inactive,inactive,inactive,inactive,inactive
CCOC(=O)O[C@]1(C(=O)OCCl)CC[C@H]2[C@@H]3CCC4=CC(=O)C=C[C@]4(C)[C@H]3[C@@H](O)C[C@@]21C,inactive,inactive,inactive,inactive,,inactive,inactive,inactive,inactive,inactive
CCOC(=O)c1cc(=O)c2c(OCC(COc3cccc4oc(C(=O)OCC)cc(=O)c34)OC(=O)[C@@H](N)CCCCN)cccc2o1,inactive,inactive,,inactive,inactive,inactive,inactive,inactive,inactive,inactive
N=C(N)c1ccc(OCCCOc2ccc(C(=N)N)cc2)cc1,inactive,inactive,inactive,inactive,,inactive,inactive,inactive,inactive,inactive
